Sampled rows, rich in hits. Any-hit rate of the full collection: about 0.9%.
PPARg SRC3 recr – promotes SRC-3 coactivator recruitment by human PPARgamma | biochemical PPARgamma/SRC-3 coactivator recruitment assay | activation, % at 8 µM | hit rate 0.26% among 200,000 | AID 731; in the data active = activation above about 23%;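 note: 0% = DMSO and 100% = reference agonist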
Target sequence (P37231 whole entry, looked up): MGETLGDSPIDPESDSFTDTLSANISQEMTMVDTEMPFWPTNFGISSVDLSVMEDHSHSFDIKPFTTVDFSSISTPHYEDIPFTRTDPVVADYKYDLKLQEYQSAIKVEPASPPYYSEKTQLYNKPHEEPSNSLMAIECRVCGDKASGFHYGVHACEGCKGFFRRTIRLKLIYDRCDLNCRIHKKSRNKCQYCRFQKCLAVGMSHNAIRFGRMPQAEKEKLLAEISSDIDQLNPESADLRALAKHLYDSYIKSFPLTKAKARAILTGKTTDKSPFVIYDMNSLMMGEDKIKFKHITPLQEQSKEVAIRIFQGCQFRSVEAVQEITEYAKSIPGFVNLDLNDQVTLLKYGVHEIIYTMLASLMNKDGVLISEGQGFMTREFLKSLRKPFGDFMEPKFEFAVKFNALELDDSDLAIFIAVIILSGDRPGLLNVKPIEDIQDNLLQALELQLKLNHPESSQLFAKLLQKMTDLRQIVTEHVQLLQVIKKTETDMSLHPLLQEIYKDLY
PPARg SRC-2 ag – PPARgamma-driven SRC-2 recruitment agonism; P37231; PPARgamma LBD-SRC-2 recruitment, biochemical; activation, % at 8 µM; hit rate 0.34% among 200,000; AID 1032; in the data active = activation above about 22%;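 note: 0% = vehicle and 100% = reference agonist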
PPARg SRC1 recr – promotes SRC-1 coactivator recruitment by human PPARgamma; P37231; PPARgamma-SRC-1 coactivator recruitment biochemical assay; activation, % at 8 µM; hit rate 0.41% among 200,000; AID 631; in the data active = activation above about 19%;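 note: 0% = DMSO and 100% = reference agonist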
SRC3 TRFRET art – TR-FRET artefact, counter-screen to PPARgamma/SRC-3 agonist assay; PPARgamma/SRC-3 format; hits give high values; TR-FRET ratio at 8 µM; hit rate 0.39% among 99,000
SRC1 TRFRET art – flags TR-FRET format artefacts in PPARgamma SRC-1 recruitment agonist screen | hit rate 0.34% among 99,000 | AID 1051 | TR-FRET ratio at 8 µM | TR-FRET detection artefact counter-screen, emission ratio; hits give high values; in the data active = TR-FRET ratio above about 2300
SRC2 TRFRET art – counter-screen for PPARgamma SRC-2 recruitment agonists: TR-FRET artefact; hits give high values; TR-FRET ratio at 8 µM; hit rate 0.4% among 200,000
Numbers without * were called inactive; . = no result given. Cut-off read from the data, not from the text of the source, unless noted: active = TR-FRET ratio above about 2000; inactive = the rest.

SMILES | PPARg SRC3 recr | PPARg SRC-2 ag | PPARg SRC1 recr | SRC3 TRFRET art | SRC1 TRFRET art | SRC2 TRFRET art
CC(C)[C@H](NC(=O)OC(C)(C)C)C(=O)N/N=C/c1cccc2nccnc12 | 2 | 2 | 7 | . | . | 1445
C=CCOc1cccc(C2C(C(=O)c3ccc(C)o3)=C(O)C(=O)N2Cc2ccncc2)c1 (configuration not stated) | 23 | 16 | 13 | . | . | 2037*
COc1ccc(C2=NN(C(=O)CN3CCCCC3)C(c3ccc(C)cc3)C2)cc1 (configuration not stated) | 1 | 1 | 2 | 1434 | 1708 | 1498
Cc1c(/C(O)=C2/C(=O)C(=O)N(CCN3CCOCC3)C2c2ccccn2)cnn1-c1ccccc1 (configuration not stated) | 4 | 3 | 1 | 1635 | 1855 | 1741
CCn1cc(SCC(=O)N2CCOCC2)c2ccccc21 | 9 | 9 | 1 | . | . | 1544
COc1ccc(C(=O)NCc2ccc3c(c2)cc(C)n3C)cc1 | 2 | 3 | -3 | 1480 | 1948 | 1490
CSc1ncc(Cl)c(C(=O)C(C#N)c2nc3c(C)cc(C)cc3c(=O)[nH]2)n1 (configuration not stated) | 4 | 6 | 3 | 1615 | 1829 | 1850
CCc1nn(CC(=O)NCCCN(CC)Cc2ccccc2)c(=O)c2cc3sccc3n12 | -6 | 3 | -4 | . | . | 2044*
Cc1cc(C)c(NC(=O)C2CCCN2C(=O)NC2CCCCC2)c(C)c1 (configuration not stated) | 1 | -1 | -3 | . | . | 1527
O=C(N/C(=C\c1cccs1)C(=O)N1CCOCC1)c1cccs1 | 2 | 7 | 3 | 1507 | 1702 | 1598
CCC(C)NC(=O)Cn1c(=O)n(CCCC(=O)NCc2ccccc2Cl)c(=O)c2ccccc21 (configuration not stated) | 5 | 22* | -2 | . | . | 1629
Cc1ccc(-n2c(SCC(=O)Nc3cccc(S(=O)(=O)NC4=NCCCCC4)c3)nc3ccccc3c2=O)cc1 | 3 | -1 | -1 | 2355* | 2001 | 2048*
CCc1c(C)nc2c(Br)cccc2c1SCCC#N | 12 | 19 | 11 | 2026 | 2367* | 1953
O=C(CCN1C(=O)COc2ccccc21)NCCCN1CCc2ccccc2C1 | 11 | 4 | 0 | . | . | 1384
CC(C)N1CCN(Cc2ccc(Oc3ncccn3)cc2)CC1CCO (configuration not stated) | 2 | -4 | 21* | 1564 | 2154 | 1545
CC1(C)CC(=NO)CC(C)(C)N1 | -3 | -1 | 10 | . | . | 1589
CC(C)NC(=O)NC(=O)CSc1ccccc1F | 38* | -4 | -2 | 3589* | 1782 | 1669
CCN(CC)CCNC(=O)c1ccc(CS(=O)(=O)c2ccc(Br)cc2)o1 | 11 | 15 | 2 | . | . | 1549
COCCCNc1nc(SCc2ccccc2)nc2sc3c(c12)CCC3 | 5 | -6 | 2 | . | . | 1553
S=C(NCCc1ccccc1)Nc1ccc(Br)cn1 | 1 | 5 | 11 | 1891 | 2017 | 1784
CN1/C(=C\C(=O)COC(=O)CNC(=O)c2ccc3ccccc3c2)C(C)(C)c2ccccc21 | 2 | 12 | -2 | 3346* | 3406* | 2236*
CCOC(=O)c1c(C)[nH]c(C(=O)COC(=O)CNC(=O)C2CCCCC2)c1C | 29* | 2 | 7 | . | . | 1519
NS(=O)(=O)c1ccc(NC(=S)NCc2ccc(Cl)cc2)cc1 | 30* | 4 | -3 | . | . | 1569
CCSC1=N/C(=C\c2ccc(OC)cc2)C(=O)N1 | 8 | -2 | 8 | 1829 | 1935 | 1665
COc1ccc(NS(=O)(=O)c2c(C)n(C)c(=O)n(C)c2=O)cc1OC | 3 | 24* | -4 | . | . | 1716
SMILES | PPARg SRC3 recr | PPARg SRC-2 ag | PPARg SRC1 recr | SRC3 TRFRET art | SRC1 TRFRET art | SRC2 TRFRET art
CCOC(=O)c1[nH]cnc1C(=O)Nc1ccccc1OC | 4 | 4 | -5 | 1788 | 1628 | 1589
Cc1[nH]c2ccccc2c1C(=O)C(=O)NCCOc1ccccc1 | 2 | 24* | 3 | 1657 | 2149 | 1907
Cc1cc(C)n(-c2nc(SCC(=O)Nc3nccs3)c3c4c(sc3n2)COC(C)(C)C4)n1 | 5 | 5 | 19* | . | . | 1687
CC(=O)OCC(=O)Nc1cc(S(=O)(=O)N2CCCCCC2)ccc1Cl | -2 | 3 | -3 | 1482 | 1694 | 1518
CCc1cccc(NC(=O)C2CCCN(S(=O)(=O)c3c(C)[nH]c(=O)[nH]c3=O)C2)c1 (configuration not stated) | 10 | 8 | 10 | . | . | 1727
CC(C)(C)c1ccc(C(=O)NCC(=O)OCC(=O)c2ccc3c(c2)-c2ccccc2C3)cc1 | 2 | 7 | 1 | 1890 | 2576* | 2064*

From PubChem BioAssay
